Inconclusive results are not listed. Values without a mark were called inactive. The source made the active and inactive calls. Calls follow the shape of the dose curve; as a rule, active = well fitted cell-killing curve with a large enough effect; inconclusive = small, poorly fitted or top-dose-only effect; inactive = flat fitted curve, though single readings scatter.
Experiment: Cellular viability qHTS for adrenocortical cancer (ACC) cell line SW-13 (AID 1963989); also: nearly all actives have a fitted effect of over 65% in size;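 as to activity (max response): cells grown in serum-free medium with ITS supplement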
Conditions: SW-13 ACC cells viability, CellTiter-Glo, 48 h; activity (max response): active compounds read low
In short: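 48 h treatment, SW-13 in ITS/DMEM serum-free; doses up to 46 uM; readout CellTiter-Glo luminescence; curve fit four-parameter logistic.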
`Cc1[nH]nc(C(F)(F)F)c1Cc1sc2c(c1C(=O)N1C[C@](C)(O)CO1)c(=O)n(C)c(=O)n2C(C)C` showed an activity (max response) of 14.8%.
Molecule `CCCc1ncc(C(=O)O)s1` has an activity (max response) of 8.93%.
For `O=C(c1ccc(/C=C/c2n[nH]c3ccccc23)cc1)N1CCNCC1`, the activity (max response) was -10.3%.
`C#C[C@]1(O)CC[C@H]2[C@@H]3CCC4=Cc5oncc5C[C@]4(C)[C@H]3CC[C@@]21C` showed an activity (max response) of 0.351%.
In the case of `COc1ccc(Cl)c(Nc2ncnc3cc(OCC4CCN(C)CC4)c(OC)cc23)c1`, the Potency is reported as 15.8 µM (active).
% is scaled to controls: 0 for no effect and ±100 for the full control effect; potency is read from the fitted curve at half-maximal effect.
